Laboratory results taken from PubChem BioAssay (NCATS).
Several values for one entry are separate records, joined by “and”; a condition that tells them apart may be missing. Identical values can stand only once. Inconclusive results are not listed. Where a call stands in place of a potency, no number is given. Activity calls are given as the source filed them. Unless noted, calls follow the shape of the dose curve; as a rule, active = well fitted curve in the direction sought with a large enough effect; inconclusive = small, poorly fitted or top-dose-only effect, or another doubt; inactive = no such curve, though single readings can be large; an effect the other way counts as inactive or inconclusive.

How the values were obtained:
[1] = qHTS Assay for Lipid Storage Modulators (AID 1519; calls by dose curve); settings: Drosophila S3 cells, BODIPY lipid droplet/cell ratio, laser cytometry, cells loaded with oleic acid
Method in brief: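 Cells seeded at 5,000 per well were treated with compounds over a concentration series and loaded with oleic acid (400 uM, as added). Lipid droplet fluorescence (488 nm excitation, 500-530 nm channel) was read by laser-scanning cytometry and normalized to 20 uM Triacsin C.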

[2] = Cell Viability - LYMP2-024 (AID 988); also: nearly all actives have a fitted effect of over 60% in size; also: potency is read from the fitted curve at half-maximal effect
Method in brief: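 Human lymphoblastoid LYMP2-024 cells (2500/well) rested 5 hr, then treated with compound for 24 hr at 37 C in complete medium. Viability was measured as intracellular ATP by CellTiter-Glo luminescence. AC50 values came from Hill-equation fits.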

[3] = Cell Viability - LYMP2-026 (AID 989); also: nearly all actives have a fitted effect of over 50% in size
Method in brief: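 Human lymphoblastoid LYMP2-026 cells, 2500/well, exposed to compound 24 h at 37 C in complete medium. Viability as intracellular ATP by CellTiter-Glo luminescence; AC50 from Hill fits of qHTS concentration-response.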

[4] = Cell Viability - LYMP1-002 - Assay at 24 hr (AID 993); also: potency is read from the fitted curve at half-maximal effect
Method in brief: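 Human lymphoblastoid LYMP1-002 cells (2500/well) treated 24 h at 37 °C; viability as intracellular ATP by CellTiter-Glo luminescence. Tetraoctylammonium bromide as positive control; AC50 from Hill-equation fits of qHTS concentration-response.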

[5] = Cell Viability - LYMP1-002 - Assay at 40 hr (AID 994); also: nearly all actives have a fitted effect of over 60% in size; also: potency is read from the fitted curve at half-maximal effect
Method in brief: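 LYMP1-002 human lymphoblastoid cells (2500/well, complete medium) were treated with compounds for 40 hr at 37 C. Intracellular ATP was measured by CellTiter-Glo luminescence, and AC50 values came from Hill-equation fits of concentration-response data; tetraoctylammonium bromide was the positive control.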

[6] = qHTS Assay for Identification of Small Molecule Inducers of Hypoxia Response (AID 2120; active = well fitted curve in the direction sought with a large enough effect in the signal ratio, with a control signal flat, not every such curve was filed as active; the % refers to the signal ratio)
Method in brief: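 HRE-bla ME-180 cells in Opti-MEM with 0.5% dialyzed FBS, pre-plated 4-5 h, then compound titration for 17 h at 37 degrees Celsius. CCF4 loaded 2.5 h at room temperature; 460/530 nm ratio gave %Activity and AC50 for induction.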

[7] = molecular target: Alpha-galactosidase A (Homo sapiens) (UniProt P06280); assay: Counterscreen for Glucocerebrosidase Inhibitors: qHTS Assay for Human alpha-Galactosidase at pH 4.5 (AID 992)
Method in brief: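 Quantitative HTS: compounds tested from 0.7 nM up to 77 uM against 2 nM enzyme with 80 uM 4-MU alpha-D-galactopyranoside. The 20 min room-temperature reaction is stopped with 1M NaOH/1M glycine, pH 10.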

[8] = molecular target: alpha-glucosidase (Oryza sativa, rice) (UniProt Q653V4); assay: Counterscreen for Glucocerebrosidase Inhibitors: qHTS Assay for Rice alpha-Glucosidase at pH 5.0 (AID 997)
Method in brief: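 Rice alpha-glucosidase (4 nM final) with 400 uM 4-methylumbelliferyl-alpha-D-glucopyranoside in citrate buffer pH 5.0, 20 min at room temperature, stopped at pH 10; fluorescence 365/440 nm, compounds 0.7 nM–77 uM, AC50 from Hill fits.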

[9] = molecular target: DNA repair nuclease/redox regulator APEX1 (Homo sapiens) (UniProt P27695); assay: qHTS Validation Assay for Inhibitors of the Human Apurinic/apyrimidinic Endonuclease 1 (APE1) (AID 1705;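 also: TAMRA fluorescence gain over two minutes as APE1 cuts a quenched THF abasic duplex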)
Method in brief: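 Endonuclease activity of human APE1 is followed as dequenching when the enzyme incises a tetrahydrofuran abasic site in a short duplex labelled 5'-TAMRA/3'-BHQ-2 (50 nM final), after 15 min enzyme–compound preincubation at room temperature.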

[10] = Counterscreen for APE1 Inhibitors: Fluorescent Dye Displacement Validation Assay (AID 1707)
Method in brief: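 Compounds are scored by their ability to displace Thiazole Orange (250 nM) from a 50 nM TAMRA-tagged duplex bearing a tetrahydrofuran abasic site. Buffer is 50 mM Tris-HCl pH7.5, 50mM NaCl, 2 mM MgCl2, 0.01% Tween-20.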

[11] = molecular target: Endonuclease 4 (Escherichia coli (strain K12)) (UniProt P0A6C1); assay: Counterscreen for APE1 Inhibitors: qHTS Validation Assay for Inhibitors of Endonuclease IV (AID 1708)
Method in brief: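 Concentration-response counterscreen run identically to the APE1 assay: 15 min room-temperature preincubation of 2 nM enzyme with compound, reaction started with 50 nM quenched abasic DNA, progress taken from kinetic fluorescence.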

[12] = qHTS for differential inhibitors of proliferation of Plasmodium falciparum line 7G8 (AID 1815);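 also: parasite growth measured after three days of incubation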; also: potency is read from the fitted curve at half-maximal effect
[13] = qHTS for differential inhibitors of proliferation of Plasmodium falciparum line Dd2 (AID 1882); settings: Potency: Plasmodium falciparum Dd2 proliferation inhibition; also: nearly all actives have a fitted effect of over 65% in size
Method in brief: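 Dd2-infected erythrocytes (0.3% parasitemia, 2.5% hematocrit final) incubated with compound 72 h at 37 C, 5% CO2; lysed with saponin/Triton buffer containing SYBR Green I, incubated overnight in the dark, then read by fluorescence (485/535 nm). Normalized to 0.29 uM artemisinin and DMSO.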

[14] = qHTS for differential inhibitors of proliferation of Plasmodium falciparum line HB3 (AID 1886); settings: Potency: Plasmodium falciparum HB3 proliferation inhibition;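 also: parasites grown with compound for 72 h before SYBR Green readout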; also: potency is read from the fitted curve at half-maximal effect
[15] = qHTS for differential inhibitors of proliferation of Plasmodium falciparum line GB4 (AID 1816); settings: Potency: Plasmodium falciparum GB4 proliferation inhibition;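 also: parasite growth measured after 72 h incubation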
[16] = qHTS for differential inhibitors of proliferation of Plasmodium falciparum line 3D7 (AID 1876); also: potency is read from the fitted curve at half-maximal effect
[17] = qHTS for differential inhibitors of proliferation of Plasmodium falciparum line D10 (AID 1877);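 also: parasites grown with compound for 72 h before DNA staining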
[18] = qHTS for differential inhibitors of proliferation of Plasmodium falciparum line W2 (AID 1883); settings: Potency: Plasmodium falciparum W2 proliferation inhibition;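 also: parasites grown with compound for 72 h before lysis and staining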; also: potency is read from the fitted curve at half-maximal effect
[19] = measured here: cell count channel max response
[20] = measured here: lipid channel max response

Chain of Alpha-galactosidase A (Homo sapiens) (P06280 whole entry, looked up): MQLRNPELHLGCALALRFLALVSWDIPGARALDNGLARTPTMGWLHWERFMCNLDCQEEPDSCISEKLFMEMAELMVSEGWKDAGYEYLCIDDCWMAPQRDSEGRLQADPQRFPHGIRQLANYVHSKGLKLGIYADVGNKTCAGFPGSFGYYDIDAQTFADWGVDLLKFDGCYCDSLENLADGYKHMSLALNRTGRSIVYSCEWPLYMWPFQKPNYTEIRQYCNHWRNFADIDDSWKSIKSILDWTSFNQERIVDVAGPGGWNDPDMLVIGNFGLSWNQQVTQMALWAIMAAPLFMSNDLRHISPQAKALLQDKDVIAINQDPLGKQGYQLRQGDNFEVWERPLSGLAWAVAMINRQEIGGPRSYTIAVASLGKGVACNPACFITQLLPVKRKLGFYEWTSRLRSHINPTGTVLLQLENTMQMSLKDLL
Chain of DNA repair nuclease/redox regulator APEX1 (Homo sapiens) (P27695 whole entry, looked up): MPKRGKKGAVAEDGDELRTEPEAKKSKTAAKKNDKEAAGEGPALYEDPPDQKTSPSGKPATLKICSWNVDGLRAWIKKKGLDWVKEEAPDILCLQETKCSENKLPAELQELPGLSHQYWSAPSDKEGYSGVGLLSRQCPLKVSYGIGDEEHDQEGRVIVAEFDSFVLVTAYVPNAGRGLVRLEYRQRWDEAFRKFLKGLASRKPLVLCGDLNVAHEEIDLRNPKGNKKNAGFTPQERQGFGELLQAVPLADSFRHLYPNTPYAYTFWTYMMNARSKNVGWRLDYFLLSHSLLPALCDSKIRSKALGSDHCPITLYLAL

CCOC(=O)n1ccn(C)c1=S
activity change, negative = inhibition ([1]; at 25.7 µM (top of the series)): -1.84% (inactive)
activity change, negative = inhibition ([1]; at 57.5 µM (top of the series)): 8.2% (inactive)
max response [1, 19]: -4.79% and 2.58%
max response [1, 20]: -8.09% and 22%

CN(C(=O)CN(CCO)CC(=O)N(C)C(C)(C)Cc1ccccc1)C(C)(C)Cc1ccccc1
activity change, negative = inhibition ([1]; at 25.7 µM (top of the series)): -12.5% (inactive)
activity change, negative = inhibition ([1]; at 57.5 µM (top of the series)): 4.59% (inactive)
max response [1, 19]: -9.05% and 8.48%
max response [1, 20]: -21.3% and 13.9%

CCN(CCCc1ccccc1)CCCc1ccccc1
activity change, negative = inhibition ([1]; at 25.7 µM (top of the series)): -2.55% (inactive)
activity change, negative = inhibition ([1]; at 57.5 µM (top of the series)): 3.79% (inactive)
max response [1, 19]: 1.49% and 14.3%
max response [1, 20]: -0.884% and 21.1%

COc1c2occc2c(OC)c2c(=O)cc(C)oc12
activity change, negative = inhibition ([1]; at 25.7 µM (top of the series)): 2.26% (inactive)
max response [1, 19]: 3.81%
max response [1, 20]: 5.65%

Nc1ccc(C(=O)O)cc1
Potency [2]: inactive
Potency [3]: inactive
Potency [4]: inactive
Potency [5]: inactive
activity change, negative = inhibition ([1]; at 57.5 µM (top of the series)): 6.97% (inactive)
max response [1, 19]: 13.3%
max response [1, 20]: 22.6%
outcome [6]: inactive

Oc1c(I)cc(Cl)c2cccnc12
Potency [5]: 50.1 µM (active)

C[C@]12CC[C@@H]3c4ccc(O)cc4CC[C@H]3[C@@H]1CC[C@@H]2O
Potency [2]: inactive
Potency [3]: inactive
outcome [7]: inactive
Potency [4]: inactive
Potency [5]: inactive
outcome [8]: inactive
Potency [9]: inactive
outcome [10]: inactive
outcome [11]: inactive
Potency [12]: inactive
Potency [13]: inactive
Potency [14]: inactive

CN1[C@@H]2CC[C@H]1CC(OC(=O)c1c[nH]c3ccccc13)C2 (stereo partly specified)
outcome [7]: inactive
outcome [8]: inactive

CN(C)/N=N/c1nc[nH]c1C(N)=O
Potency [2]: inactive
Potency [3]: inactive
Potency [4]: inactive
Potency [5]: inactive
activity change, negative = inhibition ([1]; at 57.5 µM (top of the series)): 6.55% (inactive)
max response [1, 19]: 10%
max response [1, 20]: 19.3%

COc1cc(-c2ccc(=O)[nH]n2)ccc1OC(F)F
outcome [7]: inactive
outcome [8]: inactive
Potency [9]: inactive
outcome [10]: inactive
outcome [11]: inactive
Potency [12]: inactive
Potency [15]: inactive
Potency [16]: inactive
Potency [17]: inactive
Potency [13]: inactive
Potency [18]: inactive
Potency [14]: inactive

CCCC1O[C@@H]2C[C@H]3[C@@H]4CCC5=CC(=O)C=C[C@]5(C)[C@H]4[C@@H](O)C[C@]3(C)[C@]2(C(=O)CO)O1 (stereo partly specified)
outcome [7]: inactive
outcome [8]: inactive

COc1cccc2c1C(=O)c1c(O)c3c(c(O)c1C2=O)C[C@@](O)(C(C)=O)C[C@@H]3O[C@H]1C[C@H](N)[C@H](O)[C@H](C)O1
Potency [2]: 0.126 µM (active)
Potency [4]: 0.794 µM (active)
Potency [5]: 1 µM (active)

Oc1ccc(O)cc1
Potency [2]: 50.1 µM (active)
Potency [3]: inactive
outcome [7]: inactive
Potency [4]: 39.8 µM (active)
outcome [8]: inactive
activity change, negative = inhibition ([1]; at 57.5 µM (top of the series)): -1.63% (inactive) and -0.961% (inactive)
max response [1, 19]: 3.88% and -20.5%
max response [1, 20]: 3.65% and -23.9%
Potency [9]: inactive
outcome [10]: inactive
Potency [12]: 8.91 µM (active)
Potency [16]: 11.2 µM (active)
Potency [18]: 12.6 µM (active)
Potency [14]: 12.6 µM (active)
